Source: PubChem (Small Molecule Screening Facility, UW Madison)
This is one part of a sample in which hits are shown more often than they occur.
RMI-FANCM inh: RMI-FANCM interaction inhibition. Fluorescence polarization, RMI core complex with F-MM2 peptide; active compounds read low. FP signal (polarization) at 33 µM. 70,000 compounds, 0.58% hits; in the data active = FP signal below about 40
Hits are given with their value; . = inactive; ! = repeats disagree.

SMILES | RMI-FANCM inh
CCCN1CCCc2cc(CCNC(=O)C3CCCCC3)ccc21 | .
COCCN1CCCc2ccc(NS(=O)(=O)c3ccc(F)cc3F)cc21 | 18
CCCN1CCCc2cc(CCNC(=O)OCC)ccc21 | 31
CCOc1ccccc1NC(=O)c1nnn(Cc2nc(-c3cccc(OC)c3OC)oc2C)c1C | .
C=CCn1c(SCC(=O)Nc2ccc3c(c2)OCCO3)nc2sc(C)c(C)c2c1=O | .
CCCc1ccc(C(=O)NCCN2CCN(c3ccc(OC)cc3)CC2)cc1 | .
COc1ccc(-c2csc(NC(=O)c3ccc(S(=O)(=O)N4CCC(C)CC4)cc3)n2)cc1C | .
NC(=O)SCC(=NS(=O)(=O)c1ccc(Cl)cc1)Nc1cccc2ccccc12 | 30
COCCN1CCC(CNC(=O)c2ccc(-c3ccccc3)cc2)CC1 | .
Cc1cc(O)c2c(CN3CCN(Cc4ccc5c(c4)OCO5)CC3)cc(=O)oc2c1 | .
CCn1ccc(C(=O)Nc2nnc(-c3ccno3)o2)n1 | .
O=C(Nc1ccc2c(c1)OCCO2)C1CCCCN1S(=O)(=O)c1ccc(Cl)s1 (centres undefined) | .
O=[N+]([O-])c1ccc(S(=O)(=O)c2ccccc2)cc1O | .
CCOCCCN1COc2ccc3c(=O)c(-c4ccc(Cl)cc4)coc3c2C1 | .
O=C1c2ccccc2C(=O)c2c(Sc3cccc4c3C(=O)c3ccccc3C4=O)cccc21 | .
COC(=O)c1ccc(NC(=O)Cn2nc(C3CC3)c3cnn(-c4ccccc4)c3c2=O)cc1 | .
CC(=O)CSc1nnc(CNC(=O)c2cccc(C(F)(F)F)c2)o1 | .
COc1ccc(-c2nc(CNS(=O)(=O)c3ccc4ccccc4c3)cs2)cc1 | .
CC(/C=C1\SC(=S)N(CC(=O)Nc2ccc(C(=O)O)c(O)c2)C1=O)=C\c1ccccc1 | 19
COCCN1CCCc2ccc(NC(=O)c3cc(C)cc(C)c3)cc21 | .
COc1ccc(-n2nnnc2-c2ccccn2)cc1 | .
O=c1[nH]nc(SCc2nc(-c3cccc(C(F)(F)F)c3)no2)n2nc(-c3cccs3)cc12 | .
C=CCc1cccc(/C=N\Nc2nc(-c3ccc4ccccc4c3)cs2)c1O | 14
O=C1C(=Cc2ccc(-c3ccc(C(F)(F)F)cc3[N+](=O)[O-])o2)C(=O)c2ccccc21 | .
CCOC(=O)c1ccc(-c2ccc(/C=C3\SC(=O)NC3=S)o2)cc1 | .
SMILES | RMI-FANCM inh
O=C1NC(=Nc2ccccc2)SC1Cc1cccc([N+](=O)[O-])c1 (centres undefined) | -6
Nc1ncnc2c1CCC2 | .
NS(=O)(=O)c1ccc(NC(=O)CCc2csc(NC(=O)c3ccccc3)n2)cc1 | .
CC(C)Oc1ccccc1Oc1ccc(N)cn1 | .
COC1OC(OC)C2C3CCC(CC3O)C12 (centres undefined) | .
COC(CNC(=O)C(=O)Nc1c(F)cccc1F)OC | .
C=CC1=C(C(=O)O)N2C(=O)[C@@H](NC(=O)C(=NO)c3csc(N)n3)[C@H]2SC1 | 34
O=[N+]([O-])c1cccc(/C=N\Nc2nc(-c3ccc(Cl)c(Cl)c3)cs2)c1 | .
Cc1oc(S(=O)(=O)N2CCOCC2)cc1C(=O)NCCNc1ncccc1C(F)(F)F | .
C[C@H](CCC(=O)O)[C@H]1CCC2C3C(CC[C@@]21C)[C@@]1(C)CC[C@@H](O)C[C@H]1C[C@@H]3O (some centres undefined) | .
CCN1CCCc2cc(CCNC(=O)c3ccccc3C(F)(F)F)ccc21 | 0
COc1ccc2[nH]c(C(=O)NC3CCN(Cc4ccccc4)CC3)cc2c1 | .
COc1ccc(C(=O)C(C)OC(=O)c2cc(=O)[nH]c3ccccc23)cc1 (centres undefined) | .
O=C(NCC1CCN(Cc2ccccc2)CC1)C(=O)Nc1ccc(F)c(Cl)c1 | .
O=C1N=C(N2CCN(c3ccccc3[N+](=O)[O-])CC2)S/C1=C/c1cccs1 | 18
O=C1c2ccc(O)c(O)c2C(=O)c2c(O)ccc(O)c21 | .
O=C1/C(=C\c2ccco2)SC(=S)N1CCS(=O)(=O)O | .
Cc1ccc(CSc2ccc([N+](=O)[O-])cc2)cc1 | .
N#Cc1c(N)nc2c(c1-c1ccc(Cl)cc1)CCCC2 | .
O=C(Nc1ccc2c(c1)C(=O)NCCO2)c1cccc(Br)c1 | .
O=C(CSc1nnc2nnc3ccccc3n12)N1CCOCC1 | 17
CO/N=C(/C(=O)NC1C(=O)N2C(C(=O)O)=C(COC(C)=O)CSC12)c1csc(N)n1 (centres undefined) | .
COc1ccc(CCNC(=O)Cn2cc(-c3nnc(-c4ccco4)o3)c3ccccc32)cc1OC | .
Cc1ccc(C)n1CCNc1ccc(C(F)(F)F)cc1[N+](=O)[O-] | .
CCC(CC)COC(=O)C(C#N)c1nc2ccccc2nc1N1CCCCC1 (centres undefined) | .
SMILES | RMI-FANCM inh
CC(C)(C)NC(=O)N1CCCC(c2nnc(-c3cccs3)o2)C1 (centres undefined) | .
COc1ccc(-c2c(C#N)c(N)nc3c2CN(C)CC3)c(OC)c1OC | -4
NNc1nc2cc3c(cc2s1)OCCO3 | -6
CCOC(=O)c1c(NC(=O)c2ccc(Br)s2)sc(C)c1C | .
Cn1c(=O)c2c(O)c(C=NCc3ccccc3)c(=O)n(-c3ccccc3)c2n(C)c1=O | .
O=C(CSc1nc2c([nH]c3ccccc32)c(=O)n1-c1ccc([N+](=O)[O-])cc1)N1CCc2ccccc21 | .
Cc1cc(=O)[nH]c(-n2nc(C)c(CCC(=O)Nc3ccon3)c2C)n1 | .
CC(=O)O[C@H]1C[C@@H]2CC[C@@H]3[C@H](CC[C@@]4(C)[C@H]3C[C@H]([N+]3(C)CCCCC3)[C@@H]4OC(C)=O)[C@@]2(C)C[C@@H]1N1CCCCC1 | .
Cc1ccnc(NC(c2ccco2)c2c(C)[nH]c3ccccc23)c1 (centres undefined) | .
CCN1CCCc2cc(CCNC(=O)c3ccc(OC)c(OC)c3)ccc21 | .
Cc1cc(O)c(C(c2cccc(Cl)c2)N2CCN(C)CC2)c(=O)n1Cc1ccco1 (centres undefined) | .
Cc1cccc(OCC(=O)Nc2ccc(Cl)c(N3CCCS3(=O)=O)c2)c1 | .
COCCN1CCCc2ccc(N)cc21 | -72
CCOC(=O)c1c(NC(C)=O)sc(C)c1C | .
CSc1cccc(C(=O)Nc2nnc(-c3cc(C)ccc3C)o2)c1 | .
Cc1ccc(C)c2sc(N(Cc3ccccn3)C(=O)Cc3ccccc3)nc12 | .
COc1ccc(C(=O)OCCNC(=O)c2cccnc2)cc1 | .
COc1ccc(-c2nn(-c3ccccc3)cc2CN(Cc2ccccc2)C(=O)/C=C/C(=O)O)cc1 | .
CC1C(=O)NCCN1C(=O)c1cccc(S(C)(=O)=O)c1 (centres undefined) | .
CSc1ccc(-c2noc(-c3cn[nH]c3-c3ccccc3)n2)cc1 | .
O=S(=O)(Nc1c(Cl)c(Cl)c(Cl)c(Cl)c1Cl)c1ccccc1 | .
CC1(C)COc2ccc(NC(=O)c3ccc(C(C)(C)C)cc3)cc2NC1=O | .
Cc1cc(-c2nnc(NC(=O)Cc3ccc(F)cc3)o2)nn1C | .
CCCCNC(=S)NCCc1cc2cc(C)c(C)cc2[nH]c1=O | .
CC(C)N1CCc2c(sc(NC(=O)c3ccc(S(=O)(=O)N4CCCCCC4)cc3)c2-c2nc3ccccc3s2)C1 | .
COc1ccc(S(=O)(=O)Cc2nc(-c3ccccc3C)no2)cc1OC | .
CCOC(=O)C(=Cc1ccc(-c2ccccc2[N+](=O)[O-])o1)C(=O)OCC | .
O=C(COc1ccc(Cl)cc1)NCCCn1nc(-c2ccncc2)ccc1=O | .
CCc1cc2c(Nc3cccc(O)c3)nc(C)nc2s1 | .
